# Assay outcomes deposited in PubChem BioAssay by Johns Hopkins Ion Channel Center.
# The list is not random: actives were taken first. Their share in the collection is about 1.6%.
# KCNQ2 inh = rat KCNQ2 potassium channel inhibitors, primary screen, cell-based, CHO-K1, FluxOR thallium flux, B-score; 20 min; stronger effect = lower value; B-score at 10 µM; hit rate 1.1% among 310,000; AID 2156, 2009; Potassium voltage-gated channel subfamily KQT member 2 (Rattus norvegicus), O88943;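 active means fluorescence ratio B-score at most minus 3 library SDs, with starting brightness B-score within 2 library SDs, cut at about -5.5 in these data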
# KCNQ2 pot = potentiators of rat KCNQ2 potassium channel; CHO-K1 KCNQ2, FluxOR thallium flux fluorescence; stronger effect = higher value; hit rate 0.54% among 310,000; B-score at 10 µM; Potassium voltage-gated channel subfamily KQT member 2 (Rattus norvegicus), O88943;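 active means fluorescence ratio B-score at least 3 SD of library B-scores, with initial fluorescence B-score within 3 of them, cut at about 5.3 in these data; same plate scores as AID 2156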;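 further: B-score of peak minus minimum over baseline fluorescence ratio after K+ and Tl+ stimulus; positive B-score means potentiation of KCNQ2 with more thallium influx and brighter signal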
# Kir21 confirm = mouse Kir2.1 channel blockers, retest, confirmation, cell-based, FluxOR thallium flux, duplicate; shares compounds with KCNQ2 pot; Kir2.1-expressing cells, FluxOR thallium flux fluorescence; stronger effect = lower value; Tl flux remaining, % of negative control (stronger effect = lower value), % at 10 µM; hit rate 41% among 2,300;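 active means Primary-screen hit whose thallium flux fell at least 3 control SD below untreated wells in both duplicates, with normal baseline fluorescence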;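 further: 0% = blank wells without stimulus and 100% = stimulated no-compound controls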
# Target sequence (P35561 whole entry, looked up): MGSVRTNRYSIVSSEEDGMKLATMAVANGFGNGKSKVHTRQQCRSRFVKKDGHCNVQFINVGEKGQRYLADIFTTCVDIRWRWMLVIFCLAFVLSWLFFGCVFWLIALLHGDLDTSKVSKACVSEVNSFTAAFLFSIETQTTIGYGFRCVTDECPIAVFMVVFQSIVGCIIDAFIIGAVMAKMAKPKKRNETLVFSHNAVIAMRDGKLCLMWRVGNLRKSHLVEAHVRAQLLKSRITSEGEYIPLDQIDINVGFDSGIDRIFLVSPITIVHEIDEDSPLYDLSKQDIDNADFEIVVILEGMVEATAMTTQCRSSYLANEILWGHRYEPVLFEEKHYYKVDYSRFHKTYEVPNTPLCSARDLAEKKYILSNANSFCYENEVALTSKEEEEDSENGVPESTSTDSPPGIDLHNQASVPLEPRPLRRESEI
# HEK293 Tl flux = alters thallium flux in parental HEK293 cells, Kir2.1 counter-screen | shares compounds with KCNQ2 pot | FluxOR thallium flux fluorescence; 0% = unstimulated blank wells | AID 2105 | hit rate 19% among 2,300 | FluxOR signal as % of negative control (100 = no effect), % at 10 µM;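 active means dye signal at least 3 control SD above or below untreated wells in both duplicates, raw fluorescence within 3, either direction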;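 further: percent is based on the flux ratio of peak minus minimum fluorescence over baseline F0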
# CHO-K1 Tl ctr = nonspecific thallium flux increase in parental CHO-K1, confirmation, counter-screen for KCNQ2 potentiator project, cell-based, FluxOR thallium flux, duplicate; shares compounds with KCNQ2 pot; parental CHO-K1 cells, FluxOR thallium flux fluorescence; zero = vehicle mean+3SD, 100% = vehicle-minus-blank window; activity increase over 3SD of controls, % at 10 µM; hit rate 43% among 1,200;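 active means signal rise of at least 3 SD above the untreated control mean, in both duplicate wells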;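 further: counter screen of KCNQ2 potentiator hits so any rise reflects channel-independent effects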
# KCNQ1 sel pot = human KCNQ1 channel potentiation off-target, confirmation, selectivity assay for KCNQ2 potentiator project, cell-based, CHO, FluxOR thallium flux. shares compounds with KCNQ2 pot. CHO KCNQ1 stable, FluxOR thallium flux fluorescence; beyond 3SD, as % of vehicle-control signal. activation over 3SD threshold, % at 10 µM. hit rate 28% among 1,200. AID 2283, 2010;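 active means fluorescence ratio rise of at least 3 SD of vehicle wells above their mean, in both replicate wells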;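 further: 0% = vehicle mean plus 3 SD and 100% = vehicle minus unstimulated blank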
# KCNQ2 pot conf = rat KCNQ2 channel potentiators, confirmation, cell-based, CHO, FluxOR thallium flux, duplicate | shares compounds with KCNQ2 pot | CHO-KCNQ2 cells, FluxOR thallium flux fluorescence | potentiation, less the hit threshold, % at 10 µM | hit rate 68% among 1,200 | AID 2287, 2010;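 active means fluorescence ratio rising 3 SD or more over the vehicle control mean in both replicates, plus primary screen hit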;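 further: peak minus minimum thallium fluorescence divided by baseline after K/Tl stimulus; 0% = vehicle mean plus 3 SD and 100% = vehicle minus unstimulated blank difference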
# Kir2-1 sel = mouse Kir2.1 channel activation off-target, confirmation, selectivity assay for KCNQ2 potentiator project, cell-based, HEK293, FluxOR thallium flux. HEK293 Kir2.1, FluxOR thallium flux fluorescence. activity over 3SD threshold, % at 10 µM. shares compounds with KCNQ2 pot. hit rate 2% among 1,200;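 active means fluorescence ratio rise of at least 3 SD above the vehicle-control mean, seen in both replicates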;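 further: 0% = vehicle mean plus 3 SD and 100% = vehicle minus no-stimulus blank window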
# KCNQ2 W236L MoA = potentiators of retigabine-insensitive KCNQ2 W236L, mechanism study for KCNQ2 potentiator project, cell-based, rat KCNQ2 W236L, CHO, automated patch clamp | hit rate 10% among 940 | current increase over 3SD of negative controls (%), stronger effect = higher value, % at 25 µM | shares compounds with KCNQ2 pot | automated patch clamp current | AID 2558, 2010;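 active means current increase at least 3 SD of the untreated controls above them in both duplicate recordings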
# * hit, by the source's call; i = inactive; x = no result given.
SMILES,KCNQ2 inh,KCNQ2 pot,Kir21 confirm,HEK293 Tl flux,others
CCSc1n[nH]c2nc3c(c(=O)n12)C1(CCCC1)Cc1ccccc1-3,i,x,x,x,
CNC(=O)C12CC3CC(CC(Cl)(C3)C1)C2,i,x,x,x,
O=C(O)c1cccc(NC(=O)c2ccc3c(c2)C(=O)N(C2CCCCC2)C3=O)c1,i,2.1,x,x,
CC(Sc1nnc(Nc2ccccc2)s1)C(=O)NC1CCCc2ccccc21 (stereo not given),i,x,x,x,
CS(=O)(=O)c1ccccc1-c1nnc(NC(=O)c2ccc3ncsc3c2)o1,i,x,x,x,
CC(NC(=S)NC1CCCCC1)c1ccc(C(C)(C)C)cc1 (stereo not given),i,9.9*,i,i,CHO-K1 Tl ctr=-6;KCNQ1 sel pot=-18;KCNQ2 pot conf=16*;Kir2-1 sel=-34;KCNQ2 W236L MoA=i
COc1cccc(Oc2nnnn2-c2ccccc2)c1,i,x,x,x,
COc1nc(N)nc(N)c1NS(=O)(=O)c1ccc(C)cc1,i,0.71,x,x,
O=C(Nc1c(F)cccc1F)c1ccc2c(c1)CCN2S(=O)(=O)c1ccccc1,i,x,x,x,
O=C(NCC(c1ccco1)N1CCc2ccccc2C1)c1cccc([N+](=O)[O-])c1 (stereo not given),i,x,x,x,
C=CCN(c1nc(C)cc(OC)n1)S(=O)(=O)c1ccccc1,i,x,55%*,72%*,
c1cc2ccc3ccc(CN4CCOCC4)c4ccc(c1)c2c34,i,0.02,x,x,
N#C/C(=C\c1cccc(Br)c1)C(=O)N1CCCCC1,-8.5*,-8.5,45%*,i,
COc1ccc(NC(=O)NCc2cccnc2)c(OC)c1,i,x,x,x,
CC1(C)CC(=O)C(C(c2ccco2)C2C(=O)CC(C)(C)CC2=O)C(=O)C1,i,9.8*,i,74%*,CHO-K1 Tl ctr=-40;KCNQ1 sel pot=-16;KCNQ2 pot conf=40*;Kir2-1 sel=-37;KCNQ2 W236L MoA=i
CCc1cc2c(CN3CCN(Cc4ccccc4)CC3)cc(=O)oc2cc1O,i,0.07,74%*,i,
Cc1ccc(-n2c(C)n[nH]c2=S)cc1C,i,x,x,x,
CCn1cc(C(=O)NCCc2ccccc2)c(=O)c2cc(S(=O)(=O)N(C)C)ccc21,i,0.02,i,i,
O=C(NCc1cccnc1)Nc1cccc(C(F)(F)F)c1,i,1.4,x,x,
CC(=O)Nc1cccc(NC(=O)c2cc(-c3cccnc3)nc3ccc(Br)cc23)c1,i,x,x,x,
Cc1cccc(C(=O)OCC(=O)NCCNC(=O)COC(=O)c2cccc(C)c2C)c1C,i,x,x,x,
CNC(=O)CSCc1cnn(-c2ccccc2)c1-n1cccc1,i,0.39,x,x,
